{"source": "the supplement of paper PMC10849652", "test_in_all_cases": "log2 fold change, soluble protein after heating vs DMSO (PISA); higher = thermal stabilisation; K562 cells, 10 uM, 30 min; active = over 0.2 and 3.5 SD of the protein, either way, in both replicates (recomputed)", "key": {"[1]": {"compound": "C1=CC=C(C=C1)[C@H](COC2=CC3=C(C=C2)NC(=O)N3)NC(=O)C4=CC=CN(C4=O)CC5=CC(=C(C=C5)F)F", "method_in_brief": "(§1)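 K562 cells at 2×10^6 cells/mL were given 10 μM compound for 30 min. Aliquots then went through 3 min of heating across 48°C-58°C, were pooled, and were extracted in PBS with 0.5% NP-40 at 4°C, and the supernatant after 21,000xg for 90 min was quantified by TMTpro 16plex LC-MS/MS with channel sums equalised. Thermal stability relative to control samples, from duplicates, is given as log2 fold change.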"}, "[2]": {"compound": "CC1=C(SC2=C1C(=N[C@H](C3=NN=C(N32)C)CC(=O)N)C4=CC=C(C=C4)Cl)C", "method_in_brief": "as §1"}, "[3]": {"compound": "CC1=C2C(=CC=C1)N=C(N(C2=O)C3=CC=CC=C3C)CN4C=NC5=C(N=CN=C54)N", "method_in_brief": "as §1"}, "[4]": {"compound": "Cc1sc2c(c1C)C(c1ccc(Cl)cc1)=N[C@@H](CC(=O)OC(C)(C)C)c1nnc(C)n1-2", "method_in_brief": "as §1"}, "[5]": {"compound": "c1ccc([C@@H]2C[C@H]2NC2CCNCC2)cc1", "method_in_brief": "as §1"}}, "note": "Targets with a hit are over-represented here; the source holds about 7,900 in all. About 0.6% of all pairs of compound and target were hits. Unmarked numbers belong to inactive results."}
{"target": "TBRG4 (UniProt Q969Z0)", "values": [{"measurement": "log2 fold change", "setting": "[1]", "value": -0.106}, {"measurement": "log2 fold change", "setting": "[2]", "value": 0.022}, {"measurement": "log2 fold change", "setting": "[3]", "value": 0.077}, {"measurement": "log2 fold change", "setting": "[4]", "value": -0.049}, {"measurement": "log2 fold change", "setting": "[5]", "value": -0.017}]}
{"target": "SLC27A2 (UniProt O14975)", "values": [{"measurement": "log2 fold change", "setting": "[1]", "value": 0.038}, {"measurement": "log2 fold change", "setting": "[2]", "value": 0.036}, {"measurement": "log2 fold change", "setting": "[3]", "value": 0.141}, {"measurement": "log2 fold change", "setting": "[4]", "value": 0.011}, {"measurement": "log2 fold change", "setting": "[5]", "value": -0.027}]}
{"target": "SLC25A38 (UniProt Q96DW6)", "sequence (Q96DW6 whole entry, looked up)": "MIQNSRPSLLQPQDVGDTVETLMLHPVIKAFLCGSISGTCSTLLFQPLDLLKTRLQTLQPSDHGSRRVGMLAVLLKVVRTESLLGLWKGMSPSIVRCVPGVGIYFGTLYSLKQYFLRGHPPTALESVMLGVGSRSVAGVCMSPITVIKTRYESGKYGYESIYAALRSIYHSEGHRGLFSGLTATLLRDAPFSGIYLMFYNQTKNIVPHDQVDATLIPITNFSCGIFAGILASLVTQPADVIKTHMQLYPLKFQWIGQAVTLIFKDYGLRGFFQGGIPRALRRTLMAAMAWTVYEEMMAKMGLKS", "values": [{"measurement": "log2 fold change", "setting": "[1]", "value": 0.014}, {"measurement": "log2 fold change", "setting": "[2]", "value": 0.034}, {"measurement": "log2 fold change", "setting": "[3]", "value": -0.035}, {"measurement": "log2 fold change", "setting": "[4]", "value": -0.035}, {"measurement": "log2 fold change", "setting": "[5]", "value": 0.014}]}
{"target": "SLC7A6OS (UniProt Q96CW6)", "values": [{"measurement": "log2 fold change", "setting": "[1]", "value": -0.026}, {"measurement": "log2 fold change", "setting": "[2]", "value": -0.043}, {"measurement": "log2 fold change", "setting": "[3]", "value": 0.03}, {"measurement": "log2 fold change", "setting": "[4]", "value": 0.012}, {"measurement": "log2 fold change", "setting": "[5]", "value": 0.032}]}
{"target": "SRP68 (UniProt Q9UHB9)", "values": [{"measurement": "log2 fold change", "setting": "[1]", "value": -0.041}, {"measurement": "log2 fold change", "setting": "[2]", "value": 0.022}, {"measurement": "log2 fold change", "setting": "[3]", "value": 0.039}, {"measurement": "log2 fold change", "setting": "[4]", "value": 0.092}, {"measurement": "log2 fold change", "setting": "[5]", "value": -0.029}]}
{"target": "STXBP2 isoform 3 (UniProt Q15833)", "values": [{"measurement": "log2 fold change", "setting": "[1]", "value": -0.15}, {"measurement": "log2 fold change", "setting": "[2]", "value": -0.05}, {"measurement": "log2 fold change", "setting": "[3]", "value": 0.071}, {"measurement": "log2 fold change", "setting": "[4]", "value": 0.031}, {"measurement": "log2 fold change", "setting": "[5]", "value": -0.03}]}
{"target": "TFRC (UniProt P02786)", "sequence (P02786 whole entry, looked up)": "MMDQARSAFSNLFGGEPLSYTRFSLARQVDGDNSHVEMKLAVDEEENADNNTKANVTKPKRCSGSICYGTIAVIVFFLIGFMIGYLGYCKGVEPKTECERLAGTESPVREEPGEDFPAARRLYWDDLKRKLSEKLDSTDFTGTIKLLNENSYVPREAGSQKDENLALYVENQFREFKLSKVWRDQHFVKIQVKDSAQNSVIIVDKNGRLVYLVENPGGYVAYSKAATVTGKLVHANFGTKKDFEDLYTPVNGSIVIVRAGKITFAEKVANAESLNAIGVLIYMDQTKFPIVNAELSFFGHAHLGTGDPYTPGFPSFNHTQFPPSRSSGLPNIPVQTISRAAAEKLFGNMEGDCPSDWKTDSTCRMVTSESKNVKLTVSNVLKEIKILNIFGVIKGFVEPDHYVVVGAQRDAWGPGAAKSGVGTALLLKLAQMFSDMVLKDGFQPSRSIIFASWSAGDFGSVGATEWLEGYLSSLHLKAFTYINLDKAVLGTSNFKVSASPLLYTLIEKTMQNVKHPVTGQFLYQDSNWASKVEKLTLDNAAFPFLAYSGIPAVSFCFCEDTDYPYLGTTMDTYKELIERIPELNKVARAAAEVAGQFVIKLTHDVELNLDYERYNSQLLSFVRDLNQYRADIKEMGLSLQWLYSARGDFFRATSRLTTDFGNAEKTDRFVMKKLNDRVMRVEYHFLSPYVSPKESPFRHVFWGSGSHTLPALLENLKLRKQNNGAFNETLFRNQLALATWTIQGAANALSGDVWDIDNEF", "values": [{"measurement": "log2 fold change", "setting": "[1]", "value": 0.058}, {"measurement": "log2 fold change", "setting": "[2]", "value": 0.032}, {"measurement": "log2 fold change", "setting": "[3]", "value": 0.008}, {"measurement": "log2 fold change", "setting": "[4]", "value": 0.011}, {"measurement": "log2 fold change", "setting": "[5]", "value": 0.021}]}
{"target": "TFB2M (UniProt Q9H5Q4)", "values": [{"measurement": "log2 fold change", "setting": "[1]", "value": -0.019}, {"measurement": "log2 fold change", "setting": "[2]", "value": 0.035}, {"measurement": "log2 fold change", "setting": "[3]", "value": 0.103}, {"measurement": "log2 fold change", "setting": "[4]", "value": -0.019}, {"measurement": "log2 fold change", "setting": "[5]", "value": -0.022}]}
{"target": "THADA (UniProt Q6YHU6)", "sequence (Q6YHU6 whole entry, looked up)": "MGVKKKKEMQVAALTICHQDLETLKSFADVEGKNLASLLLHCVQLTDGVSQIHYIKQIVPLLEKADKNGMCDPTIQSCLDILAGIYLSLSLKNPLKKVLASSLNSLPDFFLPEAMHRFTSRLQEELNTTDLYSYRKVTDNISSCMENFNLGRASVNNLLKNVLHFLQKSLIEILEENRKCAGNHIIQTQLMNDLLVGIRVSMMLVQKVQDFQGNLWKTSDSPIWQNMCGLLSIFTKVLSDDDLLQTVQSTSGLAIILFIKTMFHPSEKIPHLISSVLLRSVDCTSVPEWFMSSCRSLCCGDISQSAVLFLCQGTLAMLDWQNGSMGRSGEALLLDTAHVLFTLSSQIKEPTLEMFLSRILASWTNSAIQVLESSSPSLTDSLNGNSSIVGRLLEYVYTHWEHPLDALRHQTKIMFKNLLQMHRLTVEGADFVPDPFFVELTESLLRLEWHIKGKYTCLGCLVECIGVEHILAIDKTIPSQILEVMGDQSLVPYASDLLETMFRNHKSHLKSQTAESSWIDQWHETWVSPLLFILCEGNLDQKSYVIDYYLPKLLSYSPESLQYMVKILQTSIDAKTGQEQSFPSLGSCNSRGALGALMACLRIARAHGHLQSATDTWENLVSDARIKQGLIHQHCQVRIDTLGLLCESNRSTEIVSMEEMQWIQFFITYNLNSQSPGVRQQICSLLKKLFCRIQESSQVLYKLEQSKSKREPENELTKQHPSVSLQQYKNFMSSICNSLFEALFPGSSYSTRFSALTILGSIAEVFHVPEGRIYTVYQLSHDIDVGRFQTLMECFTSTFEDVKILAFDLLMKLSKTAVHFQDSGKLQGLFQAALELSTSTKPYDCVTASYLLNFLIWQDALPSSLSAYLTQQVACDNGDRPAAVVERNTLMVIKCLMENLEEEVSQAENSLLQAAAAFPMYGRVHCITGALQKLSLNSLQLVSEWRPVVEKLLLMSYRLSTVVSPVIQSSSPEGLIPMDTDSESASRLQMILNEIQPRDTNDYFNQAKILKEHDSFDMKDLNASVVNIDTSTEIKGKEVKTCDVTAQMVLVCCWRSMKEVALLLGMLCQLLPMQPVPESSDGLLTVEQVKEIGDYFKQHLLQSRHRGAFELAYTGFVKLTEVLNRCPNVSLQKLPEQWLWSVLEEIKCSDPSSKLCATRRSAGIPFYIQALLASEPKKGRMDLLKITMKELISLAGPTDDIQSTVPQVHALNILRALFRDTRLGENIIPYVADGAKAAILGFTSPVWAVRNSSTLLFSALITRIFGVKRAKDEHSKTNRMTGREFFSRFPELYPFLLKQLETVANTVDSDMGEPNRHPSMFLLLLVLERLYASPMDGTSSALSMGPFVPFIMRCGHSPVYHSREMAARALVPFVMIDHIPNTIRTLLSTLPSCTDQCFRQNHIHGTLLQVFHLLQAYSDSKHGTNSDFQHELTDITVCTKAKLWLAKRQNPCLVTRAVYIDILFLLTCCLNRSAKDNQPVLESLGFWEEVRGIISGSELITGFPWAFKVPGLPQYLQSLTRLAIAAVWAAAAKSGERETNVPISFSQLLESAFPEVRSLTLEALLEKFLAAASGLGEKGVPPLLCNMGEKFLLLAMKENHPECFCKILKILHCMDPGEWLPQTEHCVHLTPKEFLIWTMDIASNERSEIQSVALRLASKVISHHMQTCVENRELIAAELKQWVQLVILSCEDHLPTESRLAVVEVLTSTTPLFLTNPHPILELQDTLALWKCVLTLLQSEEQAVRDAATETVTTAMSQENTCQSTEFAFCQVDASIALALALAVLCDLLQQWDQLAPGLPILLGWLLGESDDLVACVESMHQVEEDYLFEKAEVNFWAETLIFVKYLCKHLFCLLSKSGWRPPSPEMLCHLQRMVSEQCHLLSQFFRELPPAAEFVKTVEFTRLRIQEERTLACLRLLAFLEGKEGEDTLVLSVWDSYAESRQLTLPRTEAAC", "values": [{"measurement": "log2 fold change", "setting": "[1]", "value": -0.06}, {"measurement": "log2 fold change", "setting": "[2]", "value": 0.066}, {"measurement": "log2 fold change", "setting": "[3]", "value": 0.011}, {"measurement": "log2 fold change", "setting": "[4]", "value": -0.027}, {"measurement": "log2 fold change", "setting": "[5]", "value": -0.032}]}
{"target": "TIMM29 (UniProt Q9BSF4)", "sequence (Q9BSF4 whole entry, looked up)": "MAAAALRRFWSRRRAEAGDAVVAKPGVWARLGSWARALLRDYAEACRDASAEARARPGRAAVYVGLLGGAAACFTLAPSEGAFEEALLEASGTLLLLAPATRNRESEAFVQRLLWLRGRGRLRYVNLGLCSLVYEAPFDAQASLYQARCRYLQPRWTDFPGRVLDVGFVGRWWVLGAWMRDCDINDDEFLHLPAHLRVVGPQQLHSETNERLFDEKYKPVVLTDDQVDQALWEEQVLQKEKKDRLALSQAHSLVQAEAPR", "values": [{"measurement": "log2 fold change", "setting": "[1]", "value": -0.034}, {"measurement": "log2 fold change", "setting": "[2]", "value": 0.114}, {"measurement": "log2 fold change", "setting": "[3]", "value": -0.026}, {"measurement": "log2 fold change", "setting": "[4]", "value": -0.006}, {"measurement": "log2 fold change", "setting": "[5]", "value": 0.031}]}
{"target": "STARD7 (UniProt Q9NQZ5)", "values": [{"measurement": "log2 fold change", "setting": "[1]", "value": -0.018}, {"measurement": "log2 fold change", "setting": "[2]", "value": 0.075}, {"measurement": "log2 fold change", "setting": "[3]", "value": 0.145}, {"measurement": "log2 fold change", "setting": "[4]", "value": 0.063}, {"measurement": "log2 fold change", "setting": "[5]", "value": -0.017}]}
{"target": "SRI (UniProt P30626)", "values": [{"measurement": "log2 fold change", "setting": "[1]", "value": -0.034}, {"measurement": "log2 fold change", "setting": "[2]", "value": 0.111}, {"measurement": "log2 fold change", "setting": "[3]", "value": 0.043}, {"measurement": "log2 fold change", "setting": "[4]", "value": -0.093}, {"measurement": "log2 fold change", "setting": "[5]", "value": -0.064}]}
{"target": "SMARCA5 (UniProt O60264)", "sequence (O60264 whole entry, looked up)": "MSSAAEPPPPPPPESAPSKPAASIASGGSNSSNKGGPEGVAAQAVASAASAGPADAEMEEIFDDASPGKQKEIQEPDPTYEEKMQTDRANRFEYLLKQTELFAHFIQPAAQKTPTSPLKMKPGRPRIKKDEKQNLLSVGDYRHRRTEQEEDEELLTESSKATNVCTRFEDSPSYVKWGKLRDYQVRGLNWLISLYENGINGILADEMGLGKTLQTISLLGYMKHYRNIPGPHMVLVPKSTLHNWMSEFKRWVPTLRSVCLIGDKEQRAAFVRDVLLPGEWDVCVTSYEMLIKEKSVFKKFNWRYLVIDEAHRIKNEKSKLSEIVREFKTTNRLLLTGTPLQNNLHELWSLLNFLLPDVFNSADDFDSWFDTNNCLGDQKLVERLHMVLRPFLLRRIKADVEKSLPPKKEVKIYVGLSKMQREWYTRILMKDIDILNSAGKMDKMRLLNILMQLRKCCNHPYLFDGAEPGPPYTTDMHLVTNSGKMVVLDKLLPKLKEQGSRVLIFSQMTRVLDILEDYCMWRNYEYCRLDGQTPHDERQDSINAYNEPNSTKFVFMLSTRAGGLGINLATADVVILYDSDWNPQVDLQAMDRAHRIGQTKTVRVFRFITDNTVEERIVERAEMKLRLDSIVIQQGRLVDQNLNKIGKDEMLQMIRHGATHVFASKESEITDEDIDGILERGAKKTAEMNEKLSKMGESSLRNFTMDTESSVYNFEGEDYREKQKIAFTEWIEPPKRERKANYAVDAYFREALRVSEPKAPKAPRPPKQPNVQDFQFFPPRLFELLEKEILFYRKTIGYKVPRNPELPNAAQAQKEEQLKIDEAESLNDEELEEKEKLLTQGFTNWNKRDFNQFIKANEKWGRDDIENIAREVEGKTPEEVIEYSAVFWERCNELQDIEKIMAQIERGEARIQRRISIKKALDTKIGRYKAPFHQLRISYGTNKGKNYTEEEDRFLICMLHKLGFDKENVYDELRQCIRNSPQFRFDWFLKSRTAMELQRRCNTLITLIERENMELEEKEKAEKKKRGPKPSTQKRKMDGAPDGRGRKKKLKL", "values": [{"measurement": "log2 fold change", "setting": "[1]", "value": -0.168}, {"measurement": "log2 fold change", "setting": "[2]", "value": 0.063}, {"measurement": "log2 fold change", "setting": "[3]", "value": 0.105}, {"measurement": "log2 fold change", "setting": "[4]", "value": -0.026}, {"measurement": "log2 fold change", "setting": "[5]", "value": -0.006}]}
{"target": "SYF2 (UniProt O95926)", "values": [{"measurement": "log2 fold change", "setting": "[1]", "value": 0.032}, {"measurement": "log2 fold change", "setting": "[2]", "value": 0.029}, {"measurement": "log2 fold change", "setting": "[3]", "value": -0.077}, {"measurement": "log2 fold change", "setting": "[4]", "value": 0.145}, {"measurement": "log2 fold change", "setting": "[5]", "value": 0.065}]}
{"target": "SUOX (UniProt P51687)", "values": [{"measurement": "log2 fold change", "setting": "[1]", "value": 0.01}, {"measurement": "log2 fold change", "setting": "[2]", "value": 0}, {"measurement": "log2 fold change", "setting": "[3]", "value": 0.096}, {"measurement": "log2 fold change", "setting": "[4]", "value": -0.011}, {"measurement": "log2 fold change", "setting": "[5]", "value": -0.021}]}
{"target": "TCOF1 isoform 4 (UniProt Q13428)", "values": [{"measurement": "log2 fold change", "setting": "[1]", "value": 0.016}, {"measurement": "log2 fold change", "setting": "[2]", "value": 0.006}, {"measurement": "log2 fold change", "setting": "[3]", "value": 0.018}, {"measurement": "log2 fold change", "setting": "[4]", "value": 0.033}, {"measurement": "log2 fold change", "setting": "[5]", "value": 0.042}]}
{"target": "TGFBR1 isoform 2 (UniProt P36897)", "sequence (P36897 whole entry, looked up)": "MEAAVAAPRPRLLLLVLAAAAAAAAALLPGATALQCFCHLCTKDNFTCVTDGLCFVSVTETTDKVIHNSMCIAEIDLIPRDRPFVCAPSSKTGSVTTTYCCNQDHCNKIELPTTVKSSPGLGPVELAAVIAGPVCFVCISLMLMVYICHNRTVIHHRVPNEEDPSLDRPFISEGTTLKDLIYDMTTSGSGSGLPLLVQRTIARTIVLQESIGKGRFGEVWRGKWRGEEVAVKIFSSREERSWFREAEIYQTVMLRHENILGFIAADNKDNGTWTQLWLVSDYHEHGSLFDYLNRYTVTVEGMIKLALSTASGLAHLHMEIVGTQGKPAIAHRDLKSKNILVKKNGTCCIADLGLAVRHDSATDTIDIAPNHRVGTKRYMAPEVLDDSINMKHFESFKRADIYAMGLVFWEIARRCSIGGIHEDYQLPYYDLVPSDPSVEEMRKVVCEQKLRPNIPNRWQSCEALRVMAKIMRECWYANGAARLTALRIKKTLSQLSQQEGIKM", "values": [{"measurement": "log2 fold change", "setting": "[1]", "value": -0.001}, {"measurement": "log2 fold change", "setting": "[2]", "value": 0.029}, {"measurement": "log2 fold change", "setting": "[3]", "value": -0.047}, {"measurement": "log2 fold change", "setting": "[4]", "value": -0.029}, {"measurement": "log2 fold change", "setting": "[5]", "value": 0.026}]}
{"target": "SREK1 isoform 2 (UniProt Q8WXA9)", "values": [{"measurement": "log2 fold change", "setting": "[1]", "value": 0.05}, {"measurement": "log2 fold change", "setting": "[2]", "value": -0.06}, {"measurement": "log2 fold change", "setting": "[3]", "value": -0.039}, {"measurement": "log2 fold change", "setting": "[4]", "value": -0.037}, {"measurement": "log2 fold change", "setting": "[5]", "value": 0.026}]}
{"target": "TBC1D5 isoform 2 (UniProt Q92609)", "values": [{"measurement": "log2 fold change", "setting": "[1]", "value": -0.046}, {"measurement": "log2 fold change", "setting": "[2]", "value": 0.055}, {"measurement": "log2 fold change", "setting": "[3]", "value": 0.066}, {"measurement": "log2 fold change", "setting": "[4]", "value": 0.003}, {"measurement": "log2 fold change", "setting": "[5]", "value": -0.034}]}
{"target": "TIMM10 (UniProt P62072)", "values": [{"measurement": "log2 fold change", "setting": "[1]", "value": -0.013}, {"measurement": "log2 fold change", "setting": "[2]", "value": -0.043}, {"measurement": "log2 fold change", "setting": "[3]", "value": 0.042}, {"measurement": "log2 fold change", "setting": "[4]", "value": -0.033}, {"measurement": "log2 fold change", "setting": "[5]", "value": 0.022}]}
{"target": "SNUPN (UniProt O95149)", "values": [{"measurement": "log2 fold change", "setting": "[1]", "value": -0.027}, {"measurement": "log2 fold change", "setting": "[2]", "value": 0.051}, {"measurement": "log2 fold change", "setting": "[3]", "value": 0.067}, {"measurement": "log2 fold change", "setting": "[4]", "value": 0.03}, {"measurement": "log2 fold change", "setting": "[5]", "value": 0.021}]}
{"target": "STK38L (UniProt Q9Y2H1)", "values": [{"measurement": "log2 fold change", "setting": "[1]", "value": -0.009}, {"measurement": "log2 fold change", "setting": "[2]", "value": "0.472 (active)"}, {"measurement": "log2 fold change", "setting": "[3]", "value": 0.162}, {"measurement": "log2 fold change", "setting": "[4]", "value": 0.07}, {"measurement": "log2 fold change", "setting": "[5]", "value": 0.224}]}
{"target": "SNX12 isoform 1 (UniProt Q9UMY4)", "sequence (Q9UMY4 whole entry, looked up)": "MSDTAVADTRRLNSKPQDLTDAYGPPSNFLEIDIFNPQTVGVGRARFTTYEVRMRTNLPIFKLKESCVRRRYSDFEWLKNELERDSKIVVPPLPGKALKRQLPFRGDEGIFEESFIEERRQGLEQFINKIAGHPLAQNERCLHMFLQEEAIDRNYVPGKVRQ", "values": [{"measurement": "log2 fold change", "setting": "[1]", "value": 0.016}, {"measurement": "log2 fold change", "setting": "[2]", "value": -0.009}, {"measurement": "log2 fold change", "setting": "[3]", "value": 0.095}, {"measurement": "log2 fold change", "setting": "[4]", "value": 0.026}, {"measurement": "log2 fold change", "setting": "[5]", "value": 0.02}]}
{"target": "SNX5 (UniProt Q9Y5X3)", "values": [{"measurement": "log2 fold change", "setting": "[1]", "value": -0.016}, {"measurement": "log2 fold change", "setting": "[2]", "value": 0.045}, {"measurement": "log2 fold change", "setting": "[3]", "value": 0.014}, {"measurement": "log2 fold change", "setting": "[4]", "value": 0.04}, {"measurement": "log2 fold change", "setting": "[5]", "value": -0.071}]}
